# HNF4A DNA FP = change in binding of human HNF4 alpha to DNA; HNF4a-FITC DNA binding, fluorescence polarization, 1 h; activity change, % at 10 µM; 360,000 compounds, 0.3% hits; AID 1224865; in the data active means activity change above about 30%, passing the limit was not always enough
# CendR NRP1 mod = NRP-1/CendR interaction modulation | O14786 | FAM-RPARPAR peptide binding to NRP-1, fluorescence polarization | inhibition, % at 25 µM | 360,000 compounds, 0.85% hits;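 active means inhibition or corrected inhibition above about 18%, plus a signal ratio from 0.5 to 1.5, limit read from the data, passing the limit was not always enough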
# Fh CTSL1 inh = cathepsin L1 inhibition, PFM18AAP counter-screen; recombinant F. hepatica cathepsin L1, Z-Leu-Arg-MCA fluorescence; inhibition, % at 5.96 µM; 300,000 compounds, 0.49% hits; AID 1906;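 active means inhibition above the mean of all tested compounds plus 3 SD, set per screening campaign, cut at about 17% in these data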;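 further: 0% = plate median of test compound wells and 100% = 1 µM Z-Phe-Ala-diazomethylketone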
# Rpn11 inh = Rpn11 (human) deubiquitinase inhibition; O00487; human 26S proteasome, Ub4-pepOG fluorescence polarization; 20S core pre-blocked with epoxomicin; inhibition, % at 20 µM; 360,000 compounds, 0.59% hits; AID 588493;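 active means inhibition at 20 µM, scaled to each plate's controls, above about 33%, limit read from the data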
# Target sequence (O00487 whole entry, looked up): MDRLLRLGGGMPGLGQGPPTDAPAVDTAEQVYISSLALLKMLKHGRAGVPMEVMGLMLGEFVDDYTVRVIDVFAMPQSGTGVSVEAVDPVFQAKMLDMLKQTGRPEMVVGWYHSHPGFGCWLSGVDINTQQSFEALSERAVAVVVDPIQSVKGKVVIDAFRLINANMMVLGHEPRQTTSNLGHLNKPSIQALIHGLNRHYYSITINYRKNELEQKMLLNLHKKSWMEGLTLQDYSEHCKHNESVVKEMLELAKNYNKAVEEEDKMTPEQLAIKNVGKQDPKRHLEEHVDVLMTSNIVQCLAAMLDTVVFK
# TPT1 inh = C. albicans TPT1 enzyme inhibition | recombinant caTPT1, FP RNA substrate dephosphorylation | inhibition, % at 5 µM | 300,000 compounds, 0.81% hits | AID 1962;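 active means inhibition above the mean of all tested compounds plus 3 SD, set per screening campaign, cut at about 24% in these data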;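 further: plate controls were DMSO alone for no effect and ferristatin control at 100 nM for full effect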
# PHOSPHO1 inh = blocks human PHOSPHO1 phosphatase activity | inhibition, % at 13.3 µM | 290,000 compounds, 1.1% hits | recombinant PHOSPHO1, absorbance phosphatase assay; in the data active means inhibition above about 60%
# Target sequence (Q8TCT1 whole entry, looked up): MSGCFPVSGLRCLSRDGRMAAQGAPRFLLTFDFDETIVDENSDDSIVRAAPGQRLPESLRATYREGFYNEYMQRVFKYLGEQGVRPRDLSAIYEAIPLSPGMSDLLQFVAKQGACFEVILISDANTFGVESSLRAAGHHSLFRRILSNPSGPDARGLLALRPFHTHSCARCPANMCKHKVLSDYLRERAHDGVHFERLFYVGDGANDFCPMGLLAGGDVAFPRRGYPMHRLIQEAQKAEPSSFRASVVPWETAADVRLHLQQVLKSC
# * hit, by the source's call; . = no result shown. Only some compounds are listed: those with a hit (about 3.3% of all), similar ones and a draw of the others.
SMILES,HNF4A DNA FP,CendR NRP1 mod,Fh CTSL1 inh,Rpn11 inh,TPT1 inh,PHOSPHO1 inh
Cc1ccccc1NC(=S)N1CCN(Cc2ccc3c(c2)OCO3)CC1,-1,30*,-2,-1,-1,-2
O=[N+]([O-])c1ccc(Sc2n[nH]c(-c3ccccc3)n2)nc1,2,1,2,3,-7,84*
C#CCOCCOCCOCCNc1nc(N2CCN(C(=O)[C@H]([C@@H](C)CC)n3cc([C@@H](N)CC(C)C)nn3)CC2)nc(N2CCN(C(=O)[C@H](Cc3cc4ccccc4[nH]3)n3cc([C@@H](N)Cc4ccc(O)cc4)nn3)CC2)n1,.,.,11,.,2,40
O=C(O)c1ccc(/C=C2/SC(=S)N(Cc3ccccc3)C2=O)cc1,-4,-8,.,0,.,.
COc1ccc(C(=O)NC2CCN(C(=S)Nc3ccccc3C)CC2)cc1,-1,19*,2,1,-7,10
C/C=C/Cn1c(SC)nc2c1c(=O)[nH]c(=O)n2C,-4,-2,2,0,-2,71*
N#Cc1ccc(/C=C2\CCCCn3c2nc2cc(C(=O)O)ccc2c3=O)cc1,4,8,0,3,0,37
O=C(COc1ccc(F)cc1)N(Cc1cccc(Br)c1)C1CCS(=O)(=O)C1 (centres undefined),-1,11,1,-4,0,65*
O=C(/C=C/c1ccco1)NCc1ccccn1,-3,0,17*,-11,-4,16
COc1ccc(Cl)cc1NC(=O)CN(C)Cc1cccs1,4,6,1,2,1,-4
COc1ccc2[nH]c(=O)c(CN(C3CCCCC3)C(c3nnnn3Cc3ccco3)C(C)C)cc2c1 (centres undefined),54*,-188,14,.,57*,37
CCOC(=O)c1c(NC(=O)Nc2ccc(F)cc2)sc2c1CCN(C)C2,14,-39,-1,14,1,24
CNC(=S)N/N=C/c1cn(CCOc2ccc(OC)cc2)c2ccccc12,1,2,4,-1,1,11
COc1cccc(C(=O)Nc2ccc(NC(C)=O)cn2)c1,3,7,20*,-12,4,-29
CCOC(=O)Cn1c2c(c(=N)c3c1CCC3)CCC2,-3,-5,4,-10,0,-2
CC(Sc1nnnn1-c1ccccc1)C(=O)NC1CCCC1 (centres undefined),2,17,.,-4,.,.
CCC(=O)N1CCCC(C(=O)c2ccc(-c3ccccc3)cc2)C1 (centres undefined),0,-2,0,-3,-4,-10
Cc1ccc(NC(=S)NNC(=S)NCc2ccccc2)cc1,4,-2,7,-3,6,75*
Cc1ccc(CNc2ccc3c(c2)OCO3)cc1,-60,127,0,-93,9,-22
OCCN(CCO)c1cc2c3ccccc3ccc2c2ccccc12,-2,25*,.,5,.,.
COc1ccc(C(=O)c2c(C(F)(F)F)oc3c2C(=O)c2ccccc2C3=O)cc1OC,0,0,31*,4,0,82*
CCN(CC)S(=O)(=O)c1ccc(-c2nnc(SCC(=O)N3c4ccccc4CC3C)n2CC)cc1 (centres undefined),0,26*,1,-3,4,-24
O=C(NCCN1CCOCC1)C12CC3CC(C1)CC(c1ccccc1)(C3)C2,1,44*,-3,3,-4,42
Brc1ccccc1C1=Nn2c(nnc2-c2ccccc2)SC1,2,-2,-1,1,1,83*
CN(C1=C(NC(=O)c2ccccc2)C(=O)c2ccccc2C1=O)C1CCS(=O)(=O)C1 (centres undefined),-3,45*,22*,-118,-7,-4
SMILES,HNF4A DNA FP,CendR NRP1 mod,Fh CTSL1 inh,Rpn11 inh,TPT1 inh,PHOSPHO1 inh
Cc1ccc(C(=O)NNC(=O)c2ccc(NC(=O)C(C)(C)C)cc2)cc1,0,-4,-11,2,-2,.
OCCSc1nc2ccccc2n1CCOc1ccccc1,0,-1,-3,-2,-1,23
CCCn1nnc(NC(=S)NC(=O)Cc2ccccc2)n1,1,8,-4,5,-2,8
COc1ccccc1-c1ncn(Cc2cccc(-c3ccccc3)c2)c1-c1ccco1,8,-20,.,.,.,.
CCc1ccccc1NC(=O)CSc1nnc([C@@H](N)Cc2ccccc2)o1,-2,-22,68*,6,-1,-3
COc1ccc2c(c1)C1=NN(/C(C)=C/C(C)=O)C(c3ccc(F)cc3)C1CC2 (centres undefined),10,-9,0,15,4,-5
CN1CCc2c(sc3c2C(=O)NC(/C=C\c2ccccc2)N3)C1 (centres undefined),9,-109,-4,.,22,37
O=[N+]([O-])c1ccc(C[n+]2cccc3c4ccccc4ccc32)cc1,0,-6,0,13,3,0
O=C(NNC(=O)C1CCN(c2ncccn2)CC1)c1ccc(F)cc1,0,42*,-1,-2,1,31
O=C(CSc1nc(-c2ccc(F)cc2)nc2c1Cc1ccccc1O2)Nc1ccc(C(=O)O)cc1,-77,-39,.,163*,.,-86
O=C(Nc1ccc2c(c1)OCCO2)C1CCN(C(=O)c2ccc([N+](=O)[O-])cc2)CC1,-4,2,0,-3,1,66*
Cc1cc(C(=O)CSc2nn3c(=O)c(C(C)(C)C)nnc3s2)c(C)n1-c1ccc(F)cc1,3,-16,4,4,5,102*
COC(=O)c1ccccc1S(=O)(=O)NNC(=O)C12CC3CC(CC(C3)C1)C2,1,6,.,3,.,.
CCCCn1nnnc1SCC(=O)Nc1ccc(N(C)C)cc1,2,-6,6,0,-9,-64
CCOC(=O)c1c(NC(=S)Nc2ccc(C)cc2)sc2c1CCC2,1,1,-3,-3,2,6
COc1cc(C2C(C(=O)/C=C/c3ccccc3)=C(O)C(=O)N2c2ccccn2)ccc1O (centres undefined),40*,-178,3,.,8,13
CCOc1cc(C2C(C#N)=C(N)Oc3n[nH]c(-c4ccncc4)c32)cc([N+](=O)[O-])c1O (centres undefined),-1,32*,3,0,0,-7
CCOC(=O)C1=C(C)NC2=C(C(=O)CCC2)C1c1cn(Cc2ccc(Cl)cc2Cl)nc1-c1ccccc1 (centres undefined),3,25*,0,-1,-3,21
CCCSc1nnc(NC(=O)CSc2sc3c(O)cc(=O)[nH]c3c2C#N)s1,2,-23,2,4,18,19
CN1c2ccccc2C(C)(C)C12C=Nc1c(ccc3ccccc13)O2 (centres undefined),11,8,21*,0,-2,28
COc1ccc(/C=C/C(=O)NCCCc2ccccc2)cc1,-1,0,2,3,1,1
O=C(O)c1ccc(N2C(=O)CSC2=S)cc1,5,-6,-3,-6,-3,.
